Pf growth 48h: P. falciparum growth inhibition at 48 hours (one generation); P. falciparum luciferase growth in erythrocytes, 48 h; Potency, µM (top dose mostly 28.7 µM), for the others: top-dose activity change, negative = inhibition, most hits filed as inhibitors; hit rate 5.9% among 310,000; also: potency is read from the fitted curve at half-maximal effect
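Erythrocytes infected with P. falciparum carrying an integrated firefly luciferase reporter (2% hematocrit, 0.1% parasitemia final) were exposed to compounds in RPMI 1640 with 0.5% Albumax at 37 C, 5% CO2. Growth inhibition was scored as reduced luminescence.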
Sm TGR inh: inhibitors of Schistosoma mansoni thioredoxin glutathione reductase; Q962Y6; purified TGR, DTNB reduction, TNB absorbance 405 nm; Potency, µM (doses to about 114 µM), without a hit: at the top dose activity change, negative = inhibition, hits mostly inhibitors; hit rate 3% among 360,000; AID 485364; also: potency is read from the fitted curve at half-maximal effect; nearly all actives have a fitted effect of over 60% in size
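First, TGR (20 nM dispensed) and NADPH were mixed with compound. Second, a 15 min room-temperature incubation followed. Third, further NADPH and then DTNB were added to start the reaction. Finally, TNB absorbance was monitored kinetically.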
HCMV antiviral: human cytomegalovirus inhibition; activity change, negative = inhibition, % at 57.5 µM; hit rate 4.5% among 410,000; AID 1259415; HFF cells, HCMV-luciferase reporter, 72 h; stronger effect = lower value; in the data active = activity change below about -60%; inconclusive = no clear call, values can overlap the other calls; inactive = above about -39%
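Inhibition of viral replication was scored as loss of reporter luminescence in HFFs infected with HCMV-luciferase (MOI 1 PFU/cell) for 72 h; compounds tested at 2 doses, normalized to buffer and Salinomycin controls.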
Pf growth 96h: inhibits malaria parasite growth, 96 h. P. falciparum luciferase reporter growth, 96 h. Potency, µM (top dose mostly 28.7 µM), for inactives: at the highest dose activity change, negative = inhibition, usual class: inhibitors. hit rate 6.9% among 320,000; also: potency is read from the fitted curve at half-maximal effect
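Parasite growth measured via integrated firefly luciferase reporter in P. falciparum. Infected erythrocytes at 2% hematocrit, 0.05% parasitemia final were treated 96 hours at 37 C under 5% CO2, and luminescence was read.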
FBPA Giardia inh: Giardia lamblia aldolase inhibition | A8B2U2 | purified Giardia FBPA | Potency, µM (highest dose often 59.6 µM), inactives show at the top dose activity, negative = inhibition, actives largely listed as inhibitors | hit rate 0.71% among 290,000; also: potency is read from the fitted curve at half-maximal effect; nearly all actives have a fitted effect of over 55% in size
Target sequence (A8B2U2 whole entry, looked up): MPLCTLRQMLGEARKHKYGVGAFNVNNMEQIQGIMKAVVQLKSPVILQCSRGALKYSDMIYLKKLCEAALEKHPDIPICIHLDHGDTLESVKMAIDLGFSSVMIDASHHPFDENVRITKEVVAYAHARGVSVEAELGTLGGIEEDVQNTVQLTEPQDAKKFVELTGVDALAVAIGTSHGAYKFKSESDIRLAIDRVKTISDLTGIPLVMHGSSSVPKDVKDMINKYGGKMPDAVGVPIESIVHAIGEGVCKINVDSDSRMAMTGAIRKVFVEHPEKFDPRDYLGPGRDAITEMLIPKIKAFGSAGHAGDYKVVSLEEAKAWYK
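Giardia FBPA (40 nM reagent) was preincubated 10 min at RT with compound (up to 57.5 uM final), then substrate plus GAPDH/TPI/NAD/arsenate coupling system with diaphorase/resazurin was added; resorufin fluorescence (525/598 nm) was read after 20 min.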
Starred values were filed as active, the others as inactive; i = inactive; ? = inconclusive; nt = no result shown; ! = a repeat was not active; [ ] = dose if it differs, or a comment. A selection: hits, their analogues and other compounds. The true share with any hit is near 14%. Unless noted, calls follow the shape of the dose curve; as a rule, active = well fitted curve in the direction sought with a large enough effect; inconclusive = small, poorly fitted or top-dose-only effect, or another doubt; inactive = no such curve, though single readings can be large; an effect the other way counts as inactive or inconclusive. % is scaled to controls: 0 for no effect and ±100 for the full control effect.

SMILES	Pf growth 48h	Sm TGR inh	HCMV antiviral	Pf growth 96h	FBPA Giardia inh
CCOC(=O)C1=C(Cn2cnc3ccccc32)NC(=O)NC1c1ccc(Cl)cc1 (centres undefined)	nt	4%	-21	5.9µM*	6%
COc1ccccc1C(=O)Nc1cc(C)ccc1NC(=O)c1ccco1	-4%	3%	nt	?	14%
CCOC(=O)c1cccn1C1C(=O)N(Cc2ccc3c(C)cc(=O)oc3c2)c2ccc(Cl)cc21 (centres undefined)	nt	nt	-13	nt	nt
CCCN(CC(=O)Nc1ccc(F)c(F)c1F)CC(=O)Nc1c(C)n(C)n(-c2ccccc2)c1=O	-4%	4%	-69*	-20%	nt
Cc1csc(NC(=O)c2ccco2)n1	11%	21%	-84*	-10%	7%
COc1cc2c(cc1[N+](=O)[O-])-c1ccc([N+](=O)[O-])cc1C2	nt	nt	-68*	nt	nt
COC(=O)c1nc(NC(=O)c2cc(OC)c(OC)c(OC)c2)n[nH]1	-1%	32µM*	18	-4%	nt
CCNc1ncc2nc(-c3ccc(OC)cc3)c(=O)n(Cc3cccs3)c2n1	nt	nt	nt	nt	3%
CCSc1ncc(/C=N/Nc2ccccc2)n1C	5.2µM*	4%	42	2.6µM*	-4%
CCCNC(=O)c1cc(C2CCCN(C(=O)c3ccccc3)C2)on1 (centres undefined)	nt	nt	45	nt	nt
COc1ccc(-c2c3c(cc(C)[n+]2[O-])oc2ccc(OC)cc23)cc1	3%	6%	-91*	-9%	-2%
Cc1nc2ccccn2c1C(=O)NCc1ccc2c(c1)OCO2	2%	-35%	-61*	0%[5.75 µM]	2%
CCOc1ccc(OCCSc2nc3ccccc3[nH]2)cc1	-22%	3%	-76*	?	-9%
O=C(Nc1ccc(N2CCN(CCOc3ccc(Cl)cc3)CC2)c(C(=O)O)c1)c1ccc(F)cc1	nt	3%	-1	nt	nt
COc1ccccc1C1CC(=O)Oc2cc(C)c(Cl)c(C)c21 (centres undefined)	nt	nt	1	nt	-22%[89.2 µM]
Cc1cccc(NC(=S)N(CCN2CCOCC2)Cc2cc3cc4c(cc3[nH]c2=O)OCO4)c1	?	0%	-21	?	-5%
CCOC(=O)N1CCN(C(=O)c2cc(COc3ccc4ncccc4c3)on2)CC1	?	?	-74*	i	0%
COc1ccc(C(=O)Oc2cccc3cccnc23)cc1[N+](=O)[O-]	-24%	0%	-2	22%	-27%
Cn1c(/C=C/c2ccc(Br)cc2)c([N+](=O)[O-])c(=O)n(C)c1=O	9.3µM*	?	-100*	33%	3%
Cc1ccc(-n2cc3c(c2-c2ccccc2Br)c(=O)n(C)c(=O)n3C)cc1N	nt	1%	-27	nt	nt
C/C=C(\C)C(=O)NCCN1C2=NC[C@H](Cc3ccccc3)N2C[C@H]1Cc1ccc(O)cc1	-21%	?	nt	3.7µM*	-7%
COc1ccccc1N1CCN(C(=O)CSc2nc(-c3ccco3)cc(C(F)(F)F)n2)CC1	?	35µM*	4	11%	-11%
Cc1ccccc1NC(=O)c1ccc(F)c(S(=O)(=O)NCC2CCCO2)c1 (centres undefined)	2%	?	28	24%	-1%
CCCCc1ccc(Nc2ncnc3c2cnn3-c2ccc(C)cc2)cc1	nt	0%	-11	nt	nt
O=C(COC(=O)c1ccc(S(=O)(=O)N2CCOCC2)cc1)NCc1ccco1	nt	nt	-12	nt	nt
COC1=Nc2ccccc2/C=C\c2ccccc21	nt	nt	-17	nt	nt
CCCC[P+](CCCC)(CCCC)Cc1ccc(NC(=O)[C@@H](Cc2ccc3ccccc3c2)NC(=NC2CCCCC2)NC2CCCCC2)cc1	nt	nt	nt	nt	4%
Cc1ccc(-n2c(SCC(=O)NCCN3C(=O)CSC3=O)nnc2-c2ccccc2F)cc1	-12%	-11%	?	15µM*	6%
Cc1occc1C(=O)NNC(=O)c1ccccc1Br	46%	-2%	66	55%	-3%
